# Screens as filed in PubChem BioAssay.
# RN4220 kill = growth inhibition of S. aureus RN4220, primary screen, OD600; inhibition, % (test concentration not listed); 330,000 compounds, 0.33% hits; 16 h; in the data active means inhibition above about 85%;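 further: plate controls were untreated cells for no effect and reference antibiotic for full effect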
# PrPC surface inh = inhibitors of human cell surface prion protein PrPC, primary screen, cell-based, TR-FRET; Major prion protein (Homo sapiens), P04156; TR-FRET read-out; inhibition, % at 13.8 µM; 370,000 compounds, 0.43% hits; in the data active means inhibition above about 24%; further: 0% = median of the test wells and 100% = reference compound wells
# 3CLpro inhibitor = SARS-CoV 3CLpro protease inhibitors, primary screen, biochemical, quenched FRET; Replicase polyprotein 1ab (Severe acute respiratory syndrome coronavirus), P0C6X7; recombinant SARS-CoV 3CLpro, quenched FRET peptide cleavage; inhibition, % at 6 µM; 290,000 compounds, 0.14% hits; AID 1706, 2009; in the data active means inhibition above about 12%
# Sa ugtP lethal = growth inhibition of ugtP-null S. aureus, primary screen, RN4220 ugtP deletion, OD600 | 16 h | growth inhibition, % (concentration not given with the values) | 330,000 compounds, 0.54% hits; in the data active means growth inhibition above about 68%;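 further: plate controls were untreated wells for no effect and antibiotic for full effect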
# BJeLR viability = MLPCN primary cell-based screen for lethality selective to Ras in HRASV12 cells; BJeLR (HRASV12) viability, CellTiter-Glo ATP luminescence, 48 h; inhibition, % (no concentration beside the values); 300,000 compounds, 0.17% hits; AID 1554, 2009; in the data active means inhibition above about 50%
# VHR inh abs = VHR1 phosphatase inhibitors, primary screen, biochemical, absorbance, uHTS. Dual specificity protein phosphatase 3 (Homo sapiens), P51452. recombinant VHR phosphatase, pNPP absorbance. inhibition, % at 13.3 µM. 290,000 compounds, 0.52% hits; in the data active means inhibition above about 50%
# PrPC TRFRET cf = confirmation of inhibitors of cell surface human prion protein, confirmation, cell-based, TR-FRET. 1,500 compounds, 65% hits. cell surface PrPC level. inhibition, % at 13.8 µM. shares compounds with PrPC surface inh; in the data active means inhibition above about 25%
# LD9 cytotox = cytotoxicity in LD9 cells, cytotoxicity control for cell surface PrPc inhibitor project, cell-based, luminescence, high throughput | shares compounds with PrPC surface inh | luminescence viability | inhibition, % at 13.8 µM | 1,500 compounds, 29% hits | AID 743201, 2013; in the data active means inhibition above about 9.5%
# Active calls of the source: *; . = not tested or not shown. In the library only some 1.4% were active in any assay of this set; here they are far more common.
SMILES,RN4220 kill,PrPC surface inh,3CLpro inhibitor,Sa ugtP lethal,BJeLR viability,VHR inh abs,PrPC TRFRET cf,LD9 cytotox
COC(=O)C1CC1C(NC(=O)c1ccc[nH]1)c1ccccc1 (centres undefined),5.8,.,.,-0.1,.,.,.,.
COc1cc(OC)cc(C(=O)NCc2ccc3c(c2)cc(C)n3C)c1,-1.8,56.3*,-2.1,6.5,5.9,17.6,0.6,-3.7
Nc1nnc(SCc2nc3scc(-c4ccccc4)c3c(=O)[nH]2)s1,3.5,26.1*,0.1,6.7,9.8,26.3,53.5*,2.9
Cc1ccc(C(=O)Nc2cc(S(=O)(=O)N3CCOCC3)ccc2N2CCCC2)cc1,.,46.0*,.,.,.,.,49.6*,-8.2
NCCCCC1CNC(=O)C(=O)N1CCC12CC3CC(CC(C3)C1)C2 (centres undefined),5.6,.,.,-3.1,.,.,.,.
CC(=O)CSc1ncnc2sc3c(c12)CCCC3,11.0,29.9*,-2.6,12.6,6.7,13.9,20.5,-9.9
CCOC(=O)c1c(NC(=O)CSc2nnc(Cc3ccccc3)o2)sc(C(C)=O)c1C,12.7,26.9*,-2.8,35.4,17.7,12.9,20.6,5.9
COc1ccc(C(=O)NCc2ccc3c(c2)cc(C)n3C)cc1,4.4,66.0*,-3.9,0.1,-7.0,7.4,8.9,-4.8
O=C(COC(=O)CCc1c[nH]c2ccccc12)Nc1ccccc1,0.3,-4.0,.,5.0,.,.,.,.
O=C(O)c1ccccc1SCc1csc(-c2ccccc2)n1,1.2,76.3*,1.1,1.4,3.7,12.2,59.8*,-3.6
CNc1ccccc1C(=O)OC(C)C(=O)Nc1ccc(Cl)cn1 (centres undefined),0.1,24.9*,1.1,0.0,2.7,18.7,37.8*,0.0
Cc1cc2cc(CNC(=O)c3ccc4c(c3)OCO4)ccc2n1C,6.0,53.0*,-1.5,-3.7,13.0,-8.7,10.2,-1.5
CCOc1cc(S(=O)(=O)n2cc(-c3ccc(F)cc3)c(N)n2)cc(OCC)c1OCC,-5.6,29.4*,3.0,-15.6,9.9,-4.0,18.6,4.0
COc1ccc(CN2CCC(=O)N(C(CO)Cc3ccccc3)CC2)cc1OC (centres undefined),-1.4,.,.,0.5,.,.,.,.
Cc1c(C(=O)Nc2ccc(-c3nnc4n3CCCCC4)cc2)oc2ccc(Br)cc12,15.6,40.2*,-2.0,14.9,6.2,13.6,48.9*,6.5
c1ccc2sc(Nc3nc4cc5c(cc4s3)OCO5)nc2c1,-16.6,80.4*,-2.6,10.8,-2.4,2.6,63.3*,-1.4
COc1ccc2cc(C(=O)N(C)CC(=O)Nc3ccccc3Br)ccc2c1,5.8,31.3*,.,8.2,.,.,43.7*,-6.2
Cc1ccc2cccc(NS(=O)(=O)c3ccccc3)c2n1,.,34.1*,3.3,.,69.2*,1.2,66.6*,71.5*
O=C(Nc1ccc(F)cc1)NC1(C(=O)NCc2ccco2)CCCCC1,-5.6,-1.9,7.4,-8.0,4.8,29.9,.,.
Cc1cc(C)c(-c2csc(NC(=O)/C=C/c3cccs3)n2)c(C)c1,-13.3,44.8*,-1.2,-11.5,1.5,52.9*,41.3*,-8.8
S=c1[nH]c2ccccc2n2c(=S)[nH]nc12,5.2,29.7*,-1.5,6.0,8.1,-2.4,58.6*,0.4
Cc1ccc2c(Cl)c(C(=O)NCC3CCCO3)sc2c1 (centres undefined),3.9,24.6*,-0.5,7.6,1.3,11.7,37.4*,1.3
Cc1cccc(OCC(=O)NCCNC(=O)c2cnccn2)c1,1.1,-0.1,-2.2,0.5,5.0,19.6,.,.
CC1(C)OC2C(CO)OC(n3cc(Br)c(=O)[nH]c3=O)C2O1 (centres undefined),-0.1,.,.,-1.4,.,.,.,.
O=C(NCCCn1ccnc1)c1ccc(S(=O)(=O)N2CCCCCC2)cc1,2.5,-5.9,5.9,0.6,4.0,31.1,.,.
SMILES,RN4220 kill,PrPC surface inh,3CLpro inhibitor,Sa ugtP lethal,BJeLR viability,VHR inh abs,PrPC TRFRET cf,LD9 cytotox
O=[N+]([O-])c1cccc(N=Nc2ccc(O)cc2O)c1,55.8,0.1,.,45.0,.,.,.,.
O=C(c1ccccc1)N1CCC(c2nc3c(nnn3Cc3ccco3)c(=O)[nH]2)CC1,-4.2,0.5,0.6,5.4,12.1,50.0*,.,.
CC(=O)NC(c1ccc(Cl)cc1Cl)c1ccc2cccnc2c1O (centres undefined),.,31.7*,2.8,.,45.7,11.4,34.9*,30.7*
COC(=O)C1=C(c2ccc(S(C)(=O)=O)cc2)CC2CCC1N2C(=O)NCc1ccco1 (centres undefined),7.1,.,.,1.7,.,.,.,.
O=C1/C(=C\c2cccc(O)c2O)SC(=S)N1Cc1ccccc1,.,-11.0,2.4,.,-10.0,-8.3,.,.
C[C@@]12C(=O)Nc3ccc(Cl)cc3C(=O)N1[C@H]1c3cc(Cl)ccc3OC[C@@H]1[C@@H]2c1ccccc1,.,26.0*,.,.,.,.,16.2,-7.9
COC(=O)C1=C(C(=O)OC)[C@]2(C3CCCCNC(Cc4ccccc4)C(=O)N3Cc3ccccc3)C=CC1O2 (some centres undefined),-2.7,.,.,16.0,.,.,.,.
COc1ccc(NC(=O)Nc2ccc(Cc3ccncc3)cc2)c(OC)c1,0.0,26.5*,-2.8,10.8,-2.4,4.3,21.3,-5.6
Cc1ccc(C(=O)NN=Cc2ccc(-c3ccc(Cl)cc3)o2)cn1,0.6,.,.,-6.3,.,.,.,.
CCc1c(C)nc2ncnn2c1NCCc1ccc(OC)c(OC)c1,2.4,1.8,-2.5,-0.3,11.2,16.1,.,.
CCN1C(=O)C2C(c3ccc(-c4ccc(C(C)=O)cc4)cc3)N[C@@](C)(C(=O)OC)C2C1=O (some centres undefined),4.1,.,.,-1.4,.,.,.,.
CC1=C(C(=O)c2ccccc2)C(c2ccc(OC(F)F)cc2)NC(=S)N1 (centres undefined),4.6,49.8*,2.5,3.7,-1.6,9.9,46.7*,3.6
Cn1c(=O)c2cc(NC(=O)CCc3ccc4c(c3)OCO4)ccc2n1Cc1ccc(F)cc1,.,31.4*,.,.,.,.,18.6,5.7
CCCC(=O)NC(c1cccc([N+](=O)[O-])c1)c1ccc2cccnc2c1O (centres undefined),.,13.0,.,.,.,.,.,.
COc1cc(-c2cc(C(=O)O)c3cc4c(cc3n2)OCCO4)cc(OC)c1OC,2.6,-12.4,0.9,3.1,-15.7,39.7,.,.
